# Screening results (PubChem BioAssay)
# Shown are actives, neighbours in structure and some others; about 19% of the full set was active somewhere.
# TDP1 cell noCPT: qHTS for Inhibitors of human tyrosyl-DNA phosphodiesterase 1 (TDP1): qHTS in cells in absence of CPT. DT40 Tdp1-/- hTDP1 cells, no CPT, ATP luminescence, 48 h. Potency, µM (series often up to 46.2 µM), for inactives: at the top dose activity change, negative = growth inhibition, usual class: inhibitors. hit rate 15% among 420,000. AID 686978, 2013; also: nearly all actives have a fitted effect of over 55% in size
#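 Luminescent ATP content (CellTiter-Glo) served as the growth readout. Knockout chicken DT40 cells expressing human TDP1 were exposed to compounds without camptothecin for a minimum 48 hr at 37 °C.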
# TDP1 block: TDP1 (human) enzyme inhibition; Q9NUW8; recombinant TDP1, AlphaScreen DNA substrate cleavage; Potency, µM (series often up to 130 µM), inactives show at the top dose activity change, negative = inhibition, hits mostly inhibitors; hit rate 0.28% among 350,000; AID 485290; also: nearly all actives have a fitted effect of over 40% in size
#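 Here, a 5' biotin and 3' phosphotyrosine-FITC DNA oligonucleotide reports Tdp1 activity: intact substrate bridges AlphaScreen beads, while cleavage leaves a 3' phosphate and drops signal. All incubations at room temperature.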
# Gal4-VP16 FLuc: counter-screen for ROR gamma inhibitors: Gal4-VP16 reporter. Drosophila S2 Gal4-VP16 UAS-luciferase, luminescence, 20 h. Potency, µM (series often up to 53.6 µM), inactives show at the highest dose activity, negative = inhibition, usual class: inhibitors. hit rate 3.5% among 310,000. AID 2546;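 also: Gal4-VP16 expression switched on by copper sulfate through the metallothionein promoter; nearly all actives have a fitted effect of over 50% in size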
# RORgamma inh: blocks mouse ROR gamma transcriptional activity | P51450 | Drosophila S2 Gal4-RORgamma UAS-luciferase reporter, 20 h | Potency, µM (series often up to 53.6 µM), for inactives: top-dose activity change, negative = inhibition, actives largely listed as inhibitors | hit rate 5.4% among 310,000; also: nearly all actives have a fitted effect of over 60% in size
# Target sequence (P51450 whole entry, looked up, the tested form may be a part): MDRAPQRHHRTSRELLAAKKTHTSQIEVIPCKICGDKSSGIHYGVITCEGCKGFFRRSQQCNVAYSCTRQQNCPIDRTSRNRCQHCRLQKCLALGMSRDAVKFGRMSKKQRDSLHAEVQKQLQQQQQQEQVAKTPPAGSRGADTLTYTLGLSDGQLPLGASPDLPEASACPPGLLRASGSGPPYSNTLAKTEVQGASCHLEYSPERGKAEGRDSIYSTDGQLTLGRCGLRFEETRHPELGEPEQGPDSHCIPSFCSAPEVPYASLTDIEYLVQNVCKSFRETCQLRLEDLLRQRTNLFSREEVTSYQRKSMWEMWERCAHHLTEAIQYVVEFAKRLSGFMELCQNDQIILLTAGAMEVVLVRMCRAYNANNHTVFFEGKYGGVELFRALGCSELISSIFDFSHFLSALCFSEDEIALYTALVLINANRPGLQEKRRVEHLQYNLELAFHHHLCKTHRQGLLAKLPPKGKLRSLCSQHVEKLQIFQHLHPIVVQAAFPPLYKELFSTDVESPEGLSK
#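 Using a luciferase readout, inhibitors were identified by reduced reporter activity in Drosophila cells coexpressing a copper-inducible Gal4–ROR gamma fusion and UAS-driven Photinus luciferase, incubated 20 hr after 700 uM copper sulfate.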
# TDP1 cell CPT: DT40-hTDP1 cell growth loss with CPT; AID 686979; chicken DT40 Tdp1-/-;hTDP1 cells + 20 nM CPT, ATP luminescence, 48 h; hit rate 12% among 420,000; Potency, µM (doses to about 46.2 µM), for the others: at the highest dose activity change, negative = growth inhibition, hits mostly inhibitors; also: nearly all actives have a fitted effect of over 55% in size
#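 Chicken DT40 Tdp1-/- cells stably complemented with human TDP1 were seeded at 400 cells/well in medium containing 20 nM camptothecin, exposed to pin-transferred compounds, and grown at 37 °C for at least 48 hr. Viability was read as ATP luminescence.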
# * = called active by the depositor; ? = inconclusive; . = not tested or not shown; [ ] = dose if it differs, or a comment. Calls follow the shape of the dose curve; as a rule, active = well fitted curve in the direction sought with a large enough effect; inconclusive = small, poorly fitted or top-dose-only effect, or another doubt; inactive = no such curve, though single readings can be large; an effect the other way counts as inactive or inconclusive. % is scaled to controls: 0 for no effect and ±100 for the full control effect; potency is read from the fitted curve at half-maximal effect.
SMILES,TDP1 cell noCPT,TDP1 block,Gal4-VP16 FLuc,RORgamma inh,TDP1 cell CPT
Cc1c(NC(=S)NC(=O)c2sc3ccccc3c2Cl)cccc1C(=O)O,0.3%,-8.6%,-1.1%,4.0%,7.0%
CN(C)C(=S)SCC(=O)NCc1ccc(F)cc1,1.1%,-2.5%,-14.0%,15.8%,1.4%
CCCNC(=O)c1ccc(-c2nn(C)c(=O)c3ccccc23)cc1,-14.3%,.,15.5%,0.6%[1.91 µM],-0.2%
COc1cc(-c2nc(C(=O)NC3CCCCC3)cc3c2[nH]c2ccccc23)cc(OC)c1OC,23.1µM*,.,-3.8%,27.1%,16.4µM*
CCOC(=O)CNC(=O)CNC(=O)c1ccc(OC(C)C)cc1,-1.6%,.,1.3%,-1.1%,0.3%
CC(=O)Nc1ccc(CN(C)c2c(C)nc3ccc(C(=O)N4CCN(c5ccccc5)CC4)cn23)cc1,?,.,.,.,23.1µM*
Nc1c(S(=O)(=O)c2cccs2)c2nc3ccccc3nc2n1/N=C/c1cccc(O)c1,?,4.2%,?,?,13µM*
CC(=O)OC1CC2C(C)(C)C(O)CC[C@@]2(C)C2CC[C@@]3(C)C(c4ccoc4)OC(=O)C4OC43[C@]12C (stereo not given in full),20.6µM*,15.2%[56.1 µM],-28.3%,-13.0%,?
CN(C(=O)c1cccc(NC(=O)Cc2cccc(NC(=O)C3CCN(C(=O)C4CCCC4)CC3)c2)c1)C1CC1,-27.5%,.,.,.,-19.9%
Cn1cc(-c2nc3cncnc3n(CCN)c2=O)c2ccccc21,16.4µM*,.,-9.4%,-14.7%,23.1µM*
COc1ccccc1CNC(=O)CSc1nnc(C)c2c(C)n(-c3ccccc3)nc12,23.1µM*,0.0%,.,.,20.6µM*
COc1ccc(C(=O)NCCn2cc(SCC(=O)NCC3CCCO3)c3ccccc32)cc1 (stereo not given),-18.7%,2.7%,-0.8%,14.8%,-22.5%
CCc1c(C#N)c(SCCC(=O)Nc2cccc(OC)c2)nc2c1C(=O)CC(C)(C)C2,16.4µM*,4.9%,1.3%,-1.0%,?
O=[N+]([O-])c1cccc(C=NNc2ccc3ccccc3n2)c1O,5.8µM*,.,.,.,5.17µM*
COc1cccc(O)c1CN1CCC(C(=O)Nc2ccc(-c3cccc(C)c3)cc2)CC1,16.4µM*,5.6%,14.1µM*,10µM*,?
CCCCNC(=S)Nc1ccc(SC(F)F)cc1,?,4.8%,0.9%,14.4%,-12.3%
COc1ccc(C(=O)Nc2ccccc2C(=O)NC(C)C)cc1OC,?,3.5%,-5.9%,-41.9%,?
COc1ccc(C(=O)NCCn2cc(SCC(=O)NCc3ccco3)c3ccccc32)cc1,5.8µM*,9.8%,-23.3%,10µM*,7.31µM*
Nc1ccc(N2CCOCC2)c(S(=O)(=O)Nc2cc(Cl)ccc2Cl)c1,1.3%,7.5%,4.5%,22.2%,-2.3%
CCn1c(SC(C)C)nnc1-c1cc(-c2ccccc2)sc1N,16.4µM*,10.4%,7.08µM*,6.31µM*,?
CCN(CC(=O)Nc1ccccc1OC)C(=O)CN1C(=O)NC2(CCCC2)C1=O,-13.0%,.,.,.,-1.9%
COc1ccc(CC(=O)OCC(=O)N2CCN(S(=O)(=O)c3ccc(C)cc3C)CC2)cc1,3.8%,0.6%,.,.,4.1%
CC1CCCC(NS(=O)(=O)c2cc(Br)cnc2N)C1C (stereo not given),-29.1%,-0.4%,-2.5%,3.2%,1.4%
Cc1cc(C(=O)CSc2nnc(-c3ccco3)o2)c(C)n1Cc1ccco1,23.1µM*,4.8%,9.5%,13.0%,20.6µM*
CC(C)(CC(=O)N1CCN(c2ccc(Cl)cc2)CC1)CC1=NS(=O)(=O)c2ccccc2N1,11.6µM*,2.0%,?,-13.5%,18.4µM*
SMILES,TDP1 cell noCPT,TDP1 block,Gal4-VP16 FLuc,RORgamma inh,TDP1 cell CPT
Cc1ccc2c(c1)c(=O)c1ccccc1n2CCCC(=O)Nc1ccc(Cl)cc1C,?,4.8%[12.3 µM],.,.,?
Oc1ccc(-c2nc3c4c(ncn3n2)-c2ccccc2CC42CCCC2)cc1,16.4µM*,2.2%,-6.0%,-5.2%,14.6µM*
CC(C)N1CCc2c(sc(NC(=O)c3ccc(S(=O)(=O)N4CCc5ccccc54)cc3)c2C(N)=O)C1,?,.,?,?,23.1µM*
CSc1ncccc1C(=O)NC1CC(C)(C)Cc2c1cnn2-c1ccccc1C (stereo not given),?,2.3%,?,-7.7%,23.1µM*
COCCNC(=O)c1c(N)n(/N=C/c2ccc(F)cc2)c2nc3ccccc3nc12,?,2.7%,-2.3%,18.8%,?
COc1cc2c(cc1OC)-c1cc3ccc(OC)c(OC)c3c[n+]1CC2,5.17µM*,-6.8%[56.1 µM],2.1%,12.0%,5.17µM*
Cc1ccccc1NS(=O)(=O)c1cc(C(=O)Nc2cccc([N+](=O)[O-])c2)ccc1C,?,8.2%,?,?,?
Cc1cc(C(=O)CSc2nncs2)c(C)n1Cc1ccco1,11.6µM*,0.0%,?,-31.4%,-17.0%
CS(=O)(=O)N(CC(N)=O)c1ccc(F)c(Cl)c1,1.1%,0.0%,9.5%,16.5%,5.2%
COc1ccc(S(=O)(=O)N2CCOCC2)cc1NC(=O)COC(=O)C1CC2CCCC(C1)C2=O (stereo not given),15.0%,0.5%,1.5%,-4.2%,2.4%
Cc1csc(CNc2ncnc3ccc(-c4ccccc4Cl)cc23)c1,.,1.5%,.,.,.
O=C(/C=C/c1ccccc1)NNC(=O)c1cccc(Cl)c1,-17.8%,4.1%,-1.1%,-17.9%,3.5%
CCOc1ccc2c(c1)c(N=Nc1cccc(C(=O)O)c1)c(O)n2C,-10.8%,4.7%,-4.7%,?,-3.6%
O=C(N/N=C(\Cc1ncc[nH]1)c1ccccc1)c1ccncc1,4.61µM*,8.1%,-14.0%,-36.6%,4.61µM*
Cn1c(C(=O)OC(C(=O)NC(C)(C)C)c2cccnc2)cc2sccc21 (stereo not given),?,3.6%,-8.4%,-10.5%,2.2%
CCOC(=O)CN1C(=O)/C(=C/c2cccc(Br)c2)Oc2ccccc21,?,.,2.5%,-0.7%,-28.1%
COc1cc(OC)c(N(C)C(=O)c2cc3c(s2)-c2ccccc2OC3)cc1Cl,23.1µM*,0.0%,.,.,13µM*
COc1ccc(NC(=S)NNC(=O)c2ccccc2OC(F)F)cc1,18.4µM*,9.8%,-7.5%,12.6µM*,13µM*
O=C(COC(=O)c1ccc(F)c(S(=O)(=O)N2CCOCC2)c1)c1ccccc1,22.5%,-2.2%,.,.,0.3%
Cc1ccc(CN2CCSc3ccc(C(=O)NCc4ccco4)cc32)cc1,?,7.9%,-1.9%,?,?
Cn1ccc2c(N3CCCCCC3)cc3c(c21)C1CCC3C1 (stereo not given),11.6µM*,.,.,.,14.6µM*
CCOC(=O)c1cc(C#N)c(=S)[nH]c1C,-28.7%,3.8%,-14.3%,12.6µM*,-4.8%
